# Screens as filed in PubChem.
# Sampled rows, rich in hits. Any-hit rate of the full collection: about 11%.
# HP1b chromo inh: HP1-beta chromodomain-methylated histone interaction inhibition; 390,000 tested, 0.56% active; AlphaScreen HP1-beta / biotin-H3K9me3 peptide binding; Potency, µM (series often up to 114 µM), inactives show at the top dose activity change, negative = inhibition, most hits filed as inhibitors; AID 540317; also: nearly all actives have a fitted effect of over 70% in size
#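 Compound inhibition of the preformed complex between 50 nM HP1-beta and 50 nM biotinylated H3K9me3 peptide was read by AlphaScreen. Buffer was PBS pH 7.4 with 0.01% Tween-20. Incubations ran 30 min at room temperature, with 10 ug/mL donor/acceptor beads.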
# BAZ2B block: blocks human BAZ2B. Q9UIF8. AlphaScreen BAZ2B-H3K14Ac peptide displacement. Potency, µM (top dose mostly 114 µM), for inactives: top-dose activity change, negative = inhibition, hits mostly inhibitors. 360,000 tested, 4.4% active. AID 504333; also: % is scaled to controls: 0 for no effect and ±100 for the full control effect; nearly all actives have a fitted effect of over 60% in size
#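 AlphaScreen displacement of biotin-H3(5-23)K14Ac peptide (50 nM final) from BAZ2B (50 nM final) in PBS pH 7.4, 0.01% Tween-20; complex preformed 30 min RT, then compounds (top 110 uM) 30 min RT, beads 20 min dark.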
# VDR inh: inhibitors of human vitamin D receptor. 400,000 tested, 0.93% active. P11473. AID 504847. VDR-SRC2-3 peptide fluorescence polarization, 2 h. Potency, µM, without a hit: max response, negative = inhibition, actives largely listed as inhibitors; also: % is scaled to controls: 0 for no effect and ±100 for the full control effect
#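 Reagent solutions, kept cold and dark, are dispensed first; compounds are then pinned in at 23 nl, plates briefly spun, and incubated 2 h at ambient temperature. Inhibition of VDR–SRC2-3 peptide binding is read by fluorescence polarization.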
# G9a inh: blocks human histone lysine methyltransferase G9a; Potency, µM (doses to about 102 µM), inactives show top-dose activity, negative = inhibition, most hits filed as inhibitors; AID 504332; Q96KQ7; 350,000 tested, 8.8% active; G9a H3K9 monomethylation, AlphaScreen, 2 h; also: % is scaled to controls: 0 for no effect and ±100 for the full control effect; nearly all actives have a fitted effect of over 75% in size
#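 Methyltransferase reactions run at room temperature for 2 h (20 nM enzyme, 500 nM biotin-H3K9 peptide, 20 uM SAM) after a 15 min compound preincubation; product detected by AlphaScreen beads and anti-H3K9me1 antibody.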
# PLK1 PBD inh: inhibitors of human PLK1 polo-box domain binding; Potency, µM, without a hit: max response, negative = inhibition, usual class: inhibitors; 360,000 tested, 2.8% active; P53350; Plk1 PBD binding of FITC phosphopeptide, fluorescence polarization; also: series mostly up to about 57 µM; % is scaled to controls: 0 for no effect and ±100 for the full control effect; nearly all actives have a fitted effect of over 65% in size
# Target sequence (P53350 whole entry, looked up, the tested form may be a part): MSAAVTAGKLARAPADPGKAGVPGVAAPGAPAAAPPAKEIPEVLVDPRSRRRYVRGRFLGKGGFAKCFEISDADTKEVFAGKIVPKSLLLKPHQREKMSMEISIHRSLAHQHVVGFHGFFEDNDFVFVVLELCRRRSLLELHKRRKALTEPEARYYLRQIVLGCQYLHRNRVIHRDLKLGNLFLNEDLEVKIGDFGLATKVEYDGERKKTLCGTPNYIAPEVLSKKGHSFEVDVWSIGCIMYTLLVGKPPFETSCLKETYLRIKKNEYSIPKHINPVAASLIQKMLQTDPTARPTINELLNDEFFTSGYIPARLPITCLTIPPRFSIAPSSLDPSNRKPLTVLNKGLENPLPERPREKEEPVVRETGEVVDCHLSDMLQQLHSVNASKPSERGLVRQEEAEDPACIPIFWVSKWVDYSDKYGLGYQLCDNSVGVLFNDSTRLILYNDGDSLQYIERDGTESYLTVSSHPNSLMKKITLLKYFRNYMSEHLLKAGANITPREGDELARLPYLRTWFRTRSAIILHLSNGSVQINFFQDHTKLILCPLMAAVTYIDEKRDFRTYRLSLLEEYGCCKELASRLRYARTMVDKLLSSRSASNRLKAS
# JMJD2A Tudor inh: inhibitors of human JMJD2A Tudor domain | AlphaScreen JMJD2A-Tudor / H3K4me3 peptide binding | Potency, µM (doses to about 114 µM), for inactives: at the top dose activity change, negative = inhibition, actives largely listed as inhibitors | 390,000 tested, 4.4% active; also: % is scaled to controls: 0 for no effect and ±100 for the full control effect; nearly all actives have a fitted effect of over 50% in size
# Active calls of the source: *; u = inconclusive; x = no result given; ! = a repeat was not active; [ ] = another dose, or the depositor's remark. Calls follow the shape of the dose curve; as a rule, active = well fitted curve in the direction sought with a large enough effect; inconclusive = small, poorly fitted or top-dose-only effect, or another doubt; inactive = no such curve, though single readings can be large; an effect the other way counts as inactive or inconclusive. Potency is read from the fitted curve at half-maximal effect.
SMILES,HP1b chromo inh,BAZ2B block,VDR inh,G9a inh,PLK1 PBD inh,JMJD2A Tudor inh
COc1cc2nc(Nc3cccc(C)c3)nc(N)c2cc1OC,22.1%,-14.0%,u,-46.7%[59 µM],x,-19.2%
CC1(c2ccc(OC(F)F)cc2)NC(=O)N(CC(=O)Nc2ccccc2)C1=O (stereo unspecified),9.8%,-10.0%,19.6%,20.8%,3.2%,9.2%
Cn1c(NNC(=O)C2CCCCC2)cc(=O)n(C)c1=O,10.6%,8.5%,u,6.6%,-2.8%,-8.8%
CC(C)CCNC(=O)C1CCN(Cc2cccc(OCc3ccccc3)c2)CC1,u,u,-21.2%,x,-12.9%,10µM*
OC[C@@H]1O[C@H](OC2[C@@H](O)[C@@H](O)[C@@H](O)O[C@@H]2CO)[C@H](O)[C@@H](O)[C@@H]1OC1O[C@H](CO)[C@@H](O)[C@H](O)[C@@H]1O (stereo partly specified),x,x,-6.8%,x,x,x
CCOc1ccc(N2CC(NC(=O)c3ccc(Cl)cc3)CC2=O)cc1 (stereo unspecified),20.2%,5.5%,-2.1%,-5.6%[59 µM],x,6.5%
Cc1cc(NC(=O)CSc2nnc(C3COc4ccccc4O3)o2)no1 (stereo unspecified),8.3%,50.1µM*,1.9%,u,-26.2%,-10.8%
COc1ccc(CCC(=O)NCC2CCCCC2)cc1OC,36.1%,4.7%,20.7%,-5.1%,-1.6%,-11.5%
O=C(/C(=N/N=C/c1ccc(O)c(O)c1O)c1ccccc1)c1ccccc1,u,31.6µM*,-12.3%,1.12µM*,7.52µM*,35.5µM*
Cn1nnnc1SCC(=O)NC(=O)Cc1ccccc1,u,8.2%,-29.6%,-26.3%[59 µM],2.99µM*,u
CC(=O)Nc1ccc(C(=O)CSc2nc3ccccc3n2CC(=O)N2CCCC2)cc1,-12.4%,-1.1%,79.4µM*,u,u,-11.5%
CC1(C)S[C@@H]2[C@H](NC(=O)[C@@H](N)c3ccccc3)C(=O)N2[C@H]1C(=O)O[C@H]1OC(=O)c2ccccc21,x,x,-7.2%,26.5%[21.5 µM],x,x
O=Cc1ccc(Sc2nnc(-c3ccccc3)o2)c([N+](=O)[O-])c1,-29.6%,44.7µM*,79.4µM*,39.8µM*,u,u
O=C(c1cc(-c2ccc(Cl)cc2)on1)N(Cc1cccc(F)c1)Cc1ccco1,66.0%,5.9%,25.0%,24.3%[59 µM],x,6.0%
OCCOCCn1c(-c2ccccc2)nc(=S)c2c1CCCC2,20.2%,5.7%,-14.1%,50.1µM*,-37.1%,-10.3%
Cc1ccc(/C=C2\SC(=S)N(CC3CCCO3)C2=O)o1 (stereo unspecified),31.6µM*,31.6µM*,8.6%,5.62µM*,23.8µM*,35.5µM*
COc1ccc(-c2cnc3c(NC(C)=O)cc(-c4ccccc4OC)cn23)cc1OC,x,x,x,x,-16.5%,x
O=C(CSc1nc(-c2ccccc2)cs1)Nc1ccccc1[N+](=O)[O-],u,25.1µM*,-10.2%,u,-5.8%,u
CC(C)(C)OC(=O)N1CCC[C@H]1C(O)(c1ccccc1)c1ccccc1,x,x,3.9%,x,x,x
CC1CN2C(c3ccc(Cl)cc3)=CSC2=N1 (stereo unspecified),16.6%,-4.7%,-4.0%,44.7µM*,-25.8%,-23.8%
O=C(CCc1nnc(CCC2CCCCC2)o1)NCc1ccon1,30.7%,4.6%,-9.3%,-6.8%,-14.0%,0.0%
CC(=O)NCCC(=O)N(C)CC1CCN(CCc2cccc(C(F)(F)F)c2)CC1,23.3%,-29.3%,u,66.3%,21.2µM*,u
Cc1cc2c(cc1C)N(C(=O)CSC1=NCCS1)C(C)(C)c1ssc(=S)c1-2,u,8.91µM*,-2.9%,5.01µM*,-4.9%,6.31µM*
COC(=O)CCCC[C@H]1SC[C@H]2NC(=O)N[C@]21O,x,0.891µM*,x,2.24µM*,x,x
CCCOc1cccc(C2C(C(=O)c3ccco3)=C(O)C(=O)N2CCN(CC)CC)c1 (stereo unspecified),32.4%,0.4%,12.6%,u,-5.5%,-20.3%
SMILES,HP1b chromo inh,BAZ2B block,VDR inh,G9a inh,PLK1 PBD inh,JMJD2A Tudor inh
O=C1CC(c2ccccc2)CC(O)=C1C=Nc1ccccc1O (stereo unspecified),41.5%,-30.4%,5.2%,29.2%,1.2%,-7.6%
C#CCOCCOCCOCCNc1nc(N2CCN(C(=O)[C@H]([C@@H](C)CC)n3cc(CCCN=C(N)N)nn3)CC2)nc(N2CCN(C(=O)[C@H](Cc3ccc(O)cc3)n3cc(CCO)nn3)CC2)n1,27.6%,u,-17.4%,44.7µM*,-3.5%,u
COc1cc(CN(C(=O)COc2ccc(C)c(C)c2)c2ccccn2)cc(OC)c1OC,7.4%,-16.8%,12.4%,10.3%[59 µM],x,-15.6%
Cc1cc(C)cc(NC(=O)Nc2c[nH]c(=O)[nH]c2=O)c1,57.7%,-14.9%,-3.1%,-6.7%[59 µM],x,-17.2%
Cc1ccc(CNC(=O)CSc2ncc3c(n2)-c2ccc(Cl)cc2N(Cc2ccccc2)S3(=O)=O)cc1,13.5%,-9.6%,-2.9%,-7.9%[59 µM],x,-6.2%
COC(=O)[C@H](Cc1ccccc1)NC(=O)NCc1cccs1,11.2%,10.2%,-4.1%,21.7%[12.7 µM],-9.2%,-6.6%
COC(=O)CCC(=O)OC1(C)C(=O)C2=CN(CC3CC3)C(c3ccc(OC)cc3)=CC2=C(Br)C1=O (stereo unspecified),-12.4%,-37.8%,u,u,u,u
O=C(CN1C(=O)CC(c2ccco2)Sc2ccccc21)Nc1cccc(C(F)(F)F)c1 (stereo unspecified),30.7%,-36.9%,-2.7%,-15.2%[59 µM],x,-9.5%
Cc1sc2ncnc(N3CCCCC3)c2c1C,34.9%,6.8%,7.3%,35.2%[12.7 µM],-4.1%,11.3%
Cc1ccc(-c2nc3ccccn3c2Nc2ccc3c(c2)OCCO3)o1,u,44.7µM*,-0.9%,12.6µM*,x,50.1µM*
COc1cc2oc(=O)cc(-c3ccc(-c4cccc(N)c4)cc3)c2c(OC)c1OC,x,x,u,28.2µM*,x,x
O=C(Oc1c(Cl)cc(Cl)c2cccnc12)c1cccc([N+](=O)[O-])c1,-18.4%,28.2µM*,-20.3%,u,-20.1%,u
CCN(CC)c1ccc(S(=O)(=O)N2CCCCC2)cc1NC(=O)C1CSC2(C)CCC(=O)N12 (stereo unspecified),16.5%,-15.3%,-0.5%,4.4%[59 µM],3.1%,-25.2%
O=C1CC(Nc2ccc(N3CCOCC3)cc2)C(=O)N1c1ccccc1F (stereo unspecified),-5.1%,4.9%,-3.1%,8.91µM*,-9.0%,u
COc1ccc([C@@H]2[C@@H]3C(=O)N(C(C)(C)C)C(=O)[C@@H]3[C@]3(Cc4ccc(Cl)cc4)C(=O)N(c4ccc(C)cc4)C(=O)N23)cc1,24.8%,3.0%,-1.5%,-11.7%[2.33 µM],2.9%,-16.5%
Cc1ccc(C(=O)N/C(=C/c2ccco2)C(=O)Nc2cccc(C(=O)O)c2)cc1,2.1%,22.2%,-9.7%,x,-19.8%,79.4µM*
CCN(CC(=O)Nc1c(F)cccc1F)C(=O)C1CC(=O)N(CCc2ccccc2)C1 (stereo unspecified),1.5%,-3.4%,-12.7%,u,-6.5%,-6.8%
